# In PubChem BioAssay:
# Experiment: calcein-AM signal in unstimulated myeloma cells – cell-based, calcein-AM fluorescence, 48 h, PK04 Diversity Set, profiling panel (AID 1166);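 also: cells grown under basal conditions without added stimulus; test concentration not given here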
# Settings: RPMI8226 myeloma viability, higher = more signal
row,Compound,z-score
1,Cc1cc(C)c(C(O)C2C=CC3C(=O)N(c4ccccc4)C(=O)C3N2Nc2ccccc2)c(C)c1 (configuration not stated),0.281
2,O=C1O[C@H](c2ccccc2)[C@H](c2ccccc2)N2[C@H]1[C@@H](C(=O)N1CCN(c3ncccn3)CC1)[C@]1(C(=O)Nc3ccc(C#CCCO)cc31)[C@H]2c1ccc(OCCO)cc1,-0.284
3,O=C1CSC(c2cccc([N+](=O)[O-])c2)N1c1ccccc1 (configuration not stated),-0.566
4,COC(=O)C(CC#Cc1ccc2c(c1)[C@]1(C(=O)N2)[C@H](c2ccc(O)cc2)N2[C@H](c3ccccc3)[C@H](c3ccccc3)OC(=O)[C@H]2[C@@H]1C(=O)O)C(=O)OC,-0.892
5,COCCCNC(=O)[C@@]1(Cc2ccccc2I)c2ccccc2C(=O)N(Cc2ccccc2Cl)[C@H]1c1ccc(CO)cc1,-0.503
6,COC(=O)[C@]1(Cc2ccccc2CN=[N+]=[N-])N=C(c2ccc(OCCCO)cc2)O[C@@H]1c1ccccc1,-3.96
7,CN(C)CCCCCCNC(=O)[C@@H]1C[C@@H]2C(=O)NCC(=O)N2[C@@H]1c1ccc(O)cc1,0.71
8,COC(=O)c1ccc(OC)c(/C=C\CC(CCc2ccccc2)OC(=O)c2ccncc2)c1 (configuration not stated),-2.2
9,CCOC(=O)C[C@H]1[C@H](OC(=O)Cc2ccc3c(c2)OCO3)[C@@H](NC(=O)c2ccccc2)c2cc(OCCCO)ccc2N1C(=O)c1ccc2ccccc2n1,-0.243
10,CCCNC(=O)[C@@]1(Sc2ccc(C)cc2)CC(=O)N(Cc2ccccc2)[C@@H]1c1ccc(CO)cc1I,-2.52
11,CC1(C)[C@@H]2CC(C(O)C3C=CC4C(=O)N(c5ccccc5)C(=O)C4N3Nc3ccccc3F)=C[C@@H]1C2 (some centres not stated),0.219
12,COc1ccc(C#Cc2ccc3c(c2)[C@]2(C(=O)N3)[C@H](C(N)=O)[C@H]3C(=O)O[C@H](c4ccccc4)[C@H](c4ccccc4)N3[C@@H]2c2ccc(O)cc2)cc1,-4.56
13,COc1ccc([Si](C)(C)[C@@H]2[C@@H](CCO)O[C@]3(C(=O)N(Cc4ccc(N5C(=O)c6ccccc6Oc6ccccc65)cc4)c4ccccc43)[C@H]2C)cc1,-3.17
14,NC(=O)NCC#Cc1ccc2c(c1)[C@]1(C(=O)N2)[C@H](c2ccc(O)cc2)N2[C@H](c3ccccc3)[C@H](c3ccccc3)OC(=O)[C@H]2[C@@H]1C(=O)NC[C@H](O)c1ccccc1,0.0231
15,CO[C@H]1O[C@H](CO)[C@@H](OC(=O)c2ccc(Br)cc2)[C@@H]2OC(=O)[C@H](Cc3cccc(Br)c3)C/C=C/C[C@@H](Cc3cccc(Br)c3)C(=O)O[C@@H]12,-3.5
16,CO[C@H]1O[C@H](CO)[C@@H](OC(=O)Nc2cccc(F)c2)[C@H](OC(=O)Nc2ccc3c(c2)OCO3)[C@H]1OC(=O)Nc1ccc2c(c1)OCO2,-2.11
17,CC(C)C[C@H]1NC(=O)[C@H](C)NC(=O)[C@@]23C(=O)N[C@@H](Cc4ccccc4)C2[C@H](C)[C@@]2(C)O[C@H]2C3/C=C/C/C=C\CNC1=O (some centres not stated),-0.659
18,Cc1ccc(C(C)CC(O)C2C=CC3C(=O)N(Cc4ccccc4)C(=O)C3N2n2cnnc2)o1 (configuration not stated),-1.63
19,COCCCNC(=O)[C@@]1(Cc2ccccc2)COC(c2ccc(OCCCO)cc2)=N1,-1.04
20,O=C1c2ccccc2[C@](Cc2ccccc2I)(C(=O)NC2CC2)[C@H](c2ccc(CO)cc2)N1Cc1ccccc1Cl,-0.715
21,CCOC(=O)C[C@H]1[C@H](OC(=O)Cc2ccc3c(c2)OCO3)[C@@H](NC(=O)c2ccccc2)c2cc(OCCCO)ccc2N1C(=O)c1ccccc1,0.503
22,CCOC(=O)C1=CC[C@@H](c2ccc(N(CC)CC)cc2)N(S(=O)(=O)c2ccc(C)cc2)[C@H]1c1ccc([N+](=O)[O-])cc1,-0.173
23,COC(=O)C(CC#Cc1ccc2c(c1)[C@]1(C(=O)N2)[C@H](C(=O)N2CCc3cc(OC)c(OC)cc3C2)[C@H]2C(=O)O[C@H](c3ccccc3)[C@H](c3ccccc3)N2[C@@H]1c1ccc(OCCO)cc1)C(=O)OC,0.678
24,CC(C)N1C(=O)c2ccccc2[C@](C)(C(=O)O)[C@@H]1c1ccc(CO)cc1,0.0868
25,C=CCC(OC(C)=O)[C@@H]1[C@@H](N(Cc2ccc(-c3ccccc3)cc2)C(=O)c2cccc3ccccc23)c2cc(OCCCO)ccc2N1C(=O)c1ccc2ccccc2n1 (some centres not stated),0.116
26,[N-]=[N+]=Nc1ccccc1[C@H]1OC(c2ccc(OCCCO)cc2)=N[C@@]1(Cc1ccccc1)C(=O)NCc1ccccc1,-3.84
27,COCCCNC(=O)[C@]1(CCS(=O)(=O)c2ccccc2)N=C(c2ccc(OCCCO)cc2)O[C@@H]1c1ccccc1,-0.7
